Columns and labels:
Assay in all cases: log2 ratio of Biotin-Ahx-Ub-VS probe labelling (fragment/DMSO); higher = less target engagement (more negative = stronger competition), active = hit call of the paper (q ≤ 0.05, log2 ratio ≤ -1)
Details in all cases: compound concentration: 200 uM; treatment time: 3 h
USP34 = USP34 (UniProt Q70CQ2)
Method in brief: (§1)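 Labelled DUBs from HEK293T lysate were NeutrAvidin-enriched, digested with LysC and trypsin, and run by diaPASEF LC-MS/MS. Before that, each 495 µg sample in Tris/CHAPS/IGEPAL buffer with protease inhibitors was treated in triplicate with fragment at 200 µM or vehicle for 3 h, then with Biotin-Ahx-Ub-VS at 0.5 µM final for 1 h. Values are average log2 ratios of fragment over vehicle by unpaired t-test, based on global-median-normalised Spectronaut label-free quantities from proteins with ≥2 unique peptides.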

USP36 = target: T1, USP36 (UniProt Q9P275)
T1 sequence (whole entry): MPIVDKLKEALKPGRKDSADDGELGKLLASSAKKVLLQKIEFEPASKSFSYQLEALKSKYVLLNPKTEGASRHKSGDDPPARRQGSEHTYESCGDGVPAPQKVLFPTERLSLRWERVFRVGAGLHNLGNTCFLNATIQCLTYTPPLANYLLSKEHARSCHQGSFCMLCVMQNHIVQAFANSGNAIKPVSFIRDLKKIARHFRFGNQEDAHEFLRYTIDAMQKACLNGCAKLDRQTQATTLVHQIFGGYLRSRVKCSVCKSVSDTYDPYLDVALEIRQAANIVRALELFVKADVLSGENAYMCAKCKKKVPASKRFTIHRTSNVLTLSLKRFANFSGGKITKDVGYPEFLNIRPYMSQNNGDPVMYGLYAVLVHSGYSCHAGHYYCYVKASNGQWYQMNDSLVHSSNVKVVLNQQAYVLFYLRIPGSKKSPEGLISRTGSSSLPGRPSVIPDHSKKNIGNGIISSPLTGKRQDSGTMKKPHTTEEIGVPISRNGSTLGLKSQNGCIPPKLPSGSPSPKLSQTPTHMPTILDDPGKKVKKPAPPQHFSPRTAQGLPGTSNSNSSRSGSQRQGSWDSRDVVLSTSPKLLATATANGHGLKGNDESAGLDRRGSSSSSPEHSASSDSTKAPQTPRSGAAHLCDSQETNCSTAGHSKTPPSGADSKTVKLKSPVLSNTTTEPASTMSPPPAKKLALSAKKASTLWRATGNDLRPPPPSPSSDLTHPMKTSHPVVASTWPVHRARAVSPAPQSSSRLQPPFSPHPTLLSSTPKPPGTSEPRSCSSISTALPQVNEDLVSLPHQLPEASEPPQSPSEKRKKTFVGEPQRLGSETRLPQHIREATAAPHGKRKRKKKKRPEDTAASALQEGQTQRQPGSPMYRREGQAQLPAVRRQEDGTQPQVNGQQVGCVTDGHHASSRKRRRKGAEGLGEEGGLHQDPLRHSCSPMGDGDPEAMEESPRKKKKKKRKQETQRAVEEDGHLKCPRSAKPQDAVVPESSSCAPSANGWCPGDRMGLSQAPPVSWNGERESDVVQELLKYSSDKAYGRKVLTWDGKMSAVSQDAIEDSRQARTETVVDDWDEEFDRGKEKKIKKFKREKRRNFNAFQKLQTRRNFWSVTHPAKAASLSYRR
Method in brief: as §1

USP38 = target: T2, USP38 (UniProt Q8NB14)
T2 sequence (whole entry): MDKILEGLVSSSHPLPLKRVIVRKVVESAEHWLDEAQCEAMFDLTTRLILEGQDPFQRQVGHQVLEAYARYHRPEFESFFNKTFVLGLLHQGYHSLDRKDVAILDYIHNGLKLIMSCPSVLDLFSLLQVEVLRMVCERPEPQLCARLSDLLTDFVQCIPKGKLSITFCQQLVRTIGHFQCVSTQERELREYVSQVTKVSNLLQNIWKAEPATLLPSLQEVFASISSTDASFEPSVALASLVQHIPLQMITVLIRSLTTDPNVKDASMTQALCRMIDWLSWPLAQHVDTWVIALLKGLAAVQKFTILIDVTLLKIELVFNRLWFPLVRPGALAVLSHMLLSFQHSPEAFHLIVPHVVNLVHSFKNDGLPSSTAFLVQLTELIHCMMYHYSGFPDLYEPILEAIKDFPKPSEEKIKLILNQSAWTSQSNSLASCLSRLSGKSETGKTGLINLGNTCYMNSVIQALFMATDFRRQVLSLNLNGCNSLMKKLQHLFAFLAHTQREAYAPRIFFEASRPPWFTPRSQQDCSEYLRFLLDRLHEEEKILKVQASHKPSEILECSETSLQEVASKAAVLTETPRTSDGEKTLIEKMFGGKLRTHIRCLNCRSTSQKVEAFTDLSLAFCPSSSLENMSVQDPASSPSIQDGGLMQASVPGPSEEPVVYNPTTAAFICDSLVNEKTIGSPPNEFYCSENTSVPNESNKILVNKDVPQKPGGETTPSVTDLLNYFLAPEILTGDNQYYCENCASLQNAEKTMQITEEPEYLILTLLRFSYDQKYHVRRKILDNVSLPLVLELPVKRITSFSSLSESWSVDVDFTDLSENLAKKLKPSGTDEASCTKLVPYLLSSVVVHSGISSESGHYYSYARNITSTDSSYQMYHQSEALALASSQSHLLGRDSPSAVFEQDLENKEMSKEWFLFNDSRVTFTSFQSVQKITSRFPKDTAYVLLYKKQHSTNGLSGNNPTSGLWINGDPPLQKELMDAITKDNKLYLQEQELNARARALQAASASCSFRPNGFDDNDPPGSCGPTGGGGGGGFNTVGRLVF
Method in brief: as §1

USP39 = target: T3, USP39 (UniProt Q53GS9)
T3 sequence (whole entry): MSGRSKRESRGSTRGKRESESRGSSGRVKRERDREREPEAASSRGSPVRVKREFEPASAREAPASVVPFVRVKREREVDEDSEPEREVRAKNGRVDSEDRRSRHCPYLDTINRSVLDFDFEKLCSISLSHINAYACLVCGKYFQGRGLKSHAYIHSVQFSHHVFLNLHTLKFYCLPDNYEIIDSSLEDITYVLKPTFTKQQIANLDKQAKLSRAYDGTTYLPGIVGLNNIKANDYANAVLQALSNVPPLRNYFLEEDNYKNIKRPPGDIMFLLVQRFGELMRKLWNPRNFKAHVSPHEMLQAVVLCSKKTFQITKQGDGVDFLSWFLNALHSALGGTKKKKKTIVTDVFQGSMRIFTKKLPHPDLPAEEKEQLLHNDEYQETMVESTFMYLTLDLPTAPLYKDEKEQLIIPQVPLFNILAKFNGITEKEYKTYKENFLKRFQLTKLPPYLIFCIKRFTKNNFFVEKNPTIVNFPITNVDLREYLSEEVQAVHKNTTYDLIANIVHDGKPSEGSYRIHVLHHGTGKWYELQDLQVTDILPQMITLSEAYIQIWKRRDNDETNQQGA
Method in brief: as §1

USP4 = target: T4, USP4 (UniProt Q13107)
T4 sequence (whole entry): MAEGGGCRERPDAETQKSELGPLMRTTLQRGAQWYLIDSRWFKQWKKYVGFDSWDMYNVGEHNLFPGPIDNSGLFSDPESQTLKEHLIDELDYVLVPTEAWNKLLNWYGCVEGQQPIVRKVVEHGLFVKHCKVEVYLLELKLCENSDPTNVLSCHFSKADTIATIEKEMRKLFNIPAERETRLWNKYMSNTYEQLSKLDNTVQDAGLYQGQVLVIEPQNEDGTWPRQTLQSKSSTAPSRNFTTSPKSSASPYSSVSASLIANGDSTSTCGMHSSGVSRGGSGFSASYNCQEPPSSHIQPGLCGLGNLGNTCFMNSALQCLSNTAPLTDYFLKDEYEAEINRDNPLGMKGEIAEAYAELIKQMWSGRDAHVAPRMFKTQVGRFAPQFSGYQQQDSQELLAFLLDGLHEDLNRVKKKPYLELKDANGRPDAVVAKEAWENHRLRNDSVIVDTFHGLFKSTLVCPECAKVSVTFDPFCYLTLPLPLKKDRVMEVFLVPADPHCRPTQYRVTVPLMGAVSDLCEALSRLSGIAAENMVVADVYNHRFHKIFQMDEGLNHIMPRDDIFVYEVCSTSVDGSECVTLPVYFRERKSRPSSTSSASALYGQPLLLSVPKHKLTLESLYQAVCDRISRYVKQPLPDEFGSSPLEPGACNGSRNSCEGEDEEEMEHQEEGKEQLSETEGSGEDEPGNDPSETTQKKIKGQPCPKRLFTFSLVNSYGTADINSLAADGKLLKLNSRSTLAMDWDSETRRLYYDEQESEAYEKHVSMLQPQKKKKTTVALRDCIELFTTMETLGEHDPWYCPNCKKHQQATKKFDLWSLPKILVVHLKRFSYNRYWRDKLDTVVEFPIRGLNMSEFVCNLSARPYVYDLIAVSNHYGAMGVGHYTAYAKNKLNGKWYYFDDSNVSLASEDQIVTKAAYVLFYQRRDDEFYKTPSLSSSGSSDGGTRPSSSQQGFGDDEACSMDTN
Method in brief: as §1

Measured: log2 ratio of Biotin-Ahx-Ub-VS probe labelling

USP34, sequence (Q70CQ2 whole entry, the tested form may be a part): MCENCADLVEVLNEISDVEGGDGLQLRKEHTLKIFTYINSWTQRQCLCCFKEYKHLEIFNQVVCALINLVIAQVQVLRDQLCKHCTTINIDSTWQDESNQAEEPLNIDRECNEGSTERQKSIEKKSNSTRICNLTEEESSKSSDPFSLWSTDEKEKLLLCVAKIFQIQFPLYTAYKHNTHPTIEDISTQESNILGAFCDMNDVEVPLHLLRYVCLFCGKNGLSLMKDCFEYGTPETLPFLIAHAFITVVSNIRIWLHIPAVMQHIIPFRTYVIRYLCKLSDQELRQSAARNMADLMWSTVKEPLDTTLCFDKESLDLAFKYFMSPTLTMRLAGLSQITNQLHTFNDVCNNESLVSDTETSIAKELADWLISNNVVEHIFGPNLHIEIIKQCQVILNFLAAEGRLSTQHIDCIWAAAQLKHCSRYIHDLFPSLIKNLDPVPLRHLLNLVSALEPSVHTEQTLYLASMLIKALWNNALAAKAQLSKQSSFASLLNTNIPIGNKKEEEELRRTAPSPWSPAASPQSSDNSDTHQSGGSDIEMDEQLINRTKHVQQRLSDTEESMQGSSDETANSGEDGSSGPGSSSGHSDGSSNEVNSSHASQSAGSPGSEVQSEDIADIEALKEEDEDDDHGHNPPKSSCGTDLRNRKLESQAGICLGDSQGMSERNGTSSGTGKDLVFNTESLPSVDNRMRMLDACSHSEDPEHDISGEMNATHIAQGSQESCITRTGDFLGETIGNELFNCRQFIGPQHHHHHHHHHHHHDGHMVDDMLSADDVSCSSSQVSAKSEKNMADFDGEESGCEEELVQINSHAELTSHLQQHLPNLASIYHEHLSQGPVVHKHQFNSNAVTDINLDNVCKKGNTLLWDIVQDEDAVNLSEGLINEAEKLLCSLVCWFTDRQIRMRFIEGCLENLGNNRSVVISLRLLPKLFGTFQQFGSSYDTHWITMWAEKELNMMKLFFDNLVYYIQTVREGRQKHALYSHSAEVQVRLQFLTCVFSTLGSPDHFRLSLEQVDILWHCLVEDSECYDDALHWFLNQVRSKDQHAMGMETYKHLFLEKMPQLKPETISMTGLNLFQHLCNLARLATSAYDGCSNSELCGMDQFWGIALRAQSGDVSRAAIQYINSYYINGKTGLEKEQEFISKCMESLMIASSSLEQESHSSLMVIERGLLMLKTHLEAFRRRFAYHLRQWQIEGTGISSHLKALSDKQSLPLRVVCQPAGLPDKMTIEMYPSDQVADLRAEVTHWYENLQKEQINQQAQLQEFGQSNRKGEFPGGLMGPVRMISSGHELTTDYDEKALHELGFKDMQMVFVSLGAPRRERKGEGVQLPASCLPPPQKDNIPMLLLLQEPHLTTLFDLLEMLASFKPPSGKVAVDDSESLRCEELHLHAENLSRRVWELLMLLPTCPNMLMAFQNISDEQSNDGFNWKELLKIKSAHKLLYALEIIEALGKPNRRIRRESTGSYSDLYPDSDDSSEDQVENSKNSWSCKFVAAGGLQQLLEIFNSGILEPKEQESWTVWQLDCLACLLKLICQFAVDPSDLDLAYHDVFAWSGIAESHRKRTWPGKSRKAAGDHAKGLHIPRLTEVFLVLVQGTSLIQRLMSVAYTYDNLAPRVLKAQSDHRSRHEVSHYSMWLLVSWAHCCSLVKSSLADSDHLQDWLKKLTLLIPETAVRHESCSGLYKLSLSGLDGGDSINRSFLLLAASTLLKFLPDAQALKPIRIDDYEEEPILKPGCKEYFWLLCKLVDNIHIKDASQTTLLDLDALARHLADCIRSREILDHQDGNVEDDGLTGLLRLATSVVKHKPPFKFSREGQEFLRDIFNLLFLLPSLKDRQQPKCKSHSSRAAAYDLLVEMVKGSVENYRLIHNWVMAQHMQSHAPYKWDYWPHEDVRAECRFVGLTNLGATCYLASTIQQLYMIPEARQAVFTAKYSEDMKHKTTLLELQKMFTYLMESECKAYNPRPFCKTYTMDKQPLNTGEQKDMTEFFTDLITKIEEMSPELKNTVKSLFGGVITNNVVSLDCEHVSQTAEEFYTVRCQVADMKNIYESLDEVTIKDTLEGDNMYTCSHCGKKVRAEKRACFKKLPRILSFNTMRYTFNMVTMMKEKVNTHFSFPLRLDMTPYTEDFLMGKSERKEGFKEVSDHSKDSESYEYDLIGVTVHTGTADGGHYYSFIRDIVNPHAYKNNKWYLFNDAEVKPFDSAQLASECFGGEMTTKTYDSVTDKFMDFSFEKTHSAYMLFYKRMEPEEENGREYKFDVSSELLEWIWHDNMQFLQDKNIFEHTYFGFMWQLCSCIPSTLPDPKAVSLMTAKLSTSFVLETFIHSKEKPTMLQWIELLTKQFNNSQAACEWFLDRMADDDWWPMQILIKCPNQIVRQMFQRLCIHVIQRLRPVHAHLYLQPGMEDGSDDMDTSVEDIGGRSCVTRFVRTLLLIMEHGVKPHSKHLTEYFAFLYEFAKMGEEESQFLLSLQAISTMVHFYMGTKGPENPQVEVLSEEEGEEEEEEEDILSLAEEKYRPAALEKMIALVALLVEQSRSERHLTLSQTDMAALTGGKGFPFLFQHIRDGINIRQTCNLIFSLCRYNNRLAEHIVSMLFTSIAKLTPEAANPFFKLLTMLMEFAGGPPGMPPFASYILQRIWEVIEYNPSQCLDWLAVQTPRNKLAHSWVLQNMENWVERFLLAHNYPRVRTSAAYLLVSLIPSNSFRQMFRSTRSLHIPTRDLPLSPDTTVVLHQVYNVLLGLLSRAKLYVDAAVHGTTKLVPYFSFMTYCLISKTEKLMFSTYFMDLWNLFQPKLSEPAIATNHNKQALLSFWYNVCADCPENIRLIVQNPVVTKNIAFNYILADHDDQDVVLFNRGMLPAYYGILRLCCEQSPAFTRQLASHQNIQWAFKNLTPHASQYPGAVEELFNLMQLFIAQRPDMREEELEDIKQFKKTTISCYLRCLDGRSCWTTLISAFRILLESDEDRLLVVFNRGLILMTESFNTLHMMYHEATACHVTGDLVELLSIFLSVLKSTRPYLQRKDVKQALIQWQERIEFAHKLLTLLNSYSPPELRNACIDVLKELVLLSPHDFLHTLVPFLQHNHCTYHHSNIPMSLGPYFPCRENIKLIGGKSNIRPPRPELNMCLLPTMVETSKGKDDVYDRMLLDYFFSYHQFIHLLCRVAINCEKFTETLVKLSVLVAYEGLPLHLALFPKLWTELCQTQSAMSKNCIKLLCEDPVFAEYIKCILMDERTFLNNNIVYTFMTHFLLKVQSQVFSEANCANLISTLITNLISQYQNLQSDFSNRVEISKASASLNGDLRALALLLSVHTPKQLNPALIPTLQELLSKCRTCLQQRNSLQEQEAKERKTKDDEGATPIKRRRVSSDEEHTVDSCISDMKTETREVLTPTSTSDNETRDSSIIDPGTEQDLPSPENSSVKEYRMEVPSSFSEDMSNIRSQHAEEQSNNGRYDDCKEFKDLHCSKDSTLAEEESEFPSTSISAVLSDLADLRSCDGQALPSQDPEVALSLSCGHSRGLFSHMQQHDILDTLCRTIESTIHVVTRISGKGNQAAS

Cl.O=C(CN1CCN(C(=O)CCl)CC1)Nc1ccc(F)cc1
inactive: USP34 0.1 | USP36 -0.231 | USP38 -0.043 | USP39 0.0696 | USP4 0.142
